Screening results (PubChem)
Shown are actives, neighbours in structure and some others; about 1.4% of the full set was active somewhere.
EPAC2 ag: qHTS for Agonist of cAMP-regulated guanine nucleotide exchange factor 4 (EPAC2): primary screen; Rap guanine nucleotide exchange factor 4 (Homo sapiens), Q8WZA2; EPAC2 activation, biochemical qHTS; response scale: 100% = 6.5 mM cAMP response; Potency, µM (titrated, usually from 154 µM), for inactives: top-dose activation, usual class: activators; actives 0.079% (n = 360,000); also: nearly all actives have a fitted effect of over 50% in size
Target sequence (Q8WZA2 whole entry, looked up): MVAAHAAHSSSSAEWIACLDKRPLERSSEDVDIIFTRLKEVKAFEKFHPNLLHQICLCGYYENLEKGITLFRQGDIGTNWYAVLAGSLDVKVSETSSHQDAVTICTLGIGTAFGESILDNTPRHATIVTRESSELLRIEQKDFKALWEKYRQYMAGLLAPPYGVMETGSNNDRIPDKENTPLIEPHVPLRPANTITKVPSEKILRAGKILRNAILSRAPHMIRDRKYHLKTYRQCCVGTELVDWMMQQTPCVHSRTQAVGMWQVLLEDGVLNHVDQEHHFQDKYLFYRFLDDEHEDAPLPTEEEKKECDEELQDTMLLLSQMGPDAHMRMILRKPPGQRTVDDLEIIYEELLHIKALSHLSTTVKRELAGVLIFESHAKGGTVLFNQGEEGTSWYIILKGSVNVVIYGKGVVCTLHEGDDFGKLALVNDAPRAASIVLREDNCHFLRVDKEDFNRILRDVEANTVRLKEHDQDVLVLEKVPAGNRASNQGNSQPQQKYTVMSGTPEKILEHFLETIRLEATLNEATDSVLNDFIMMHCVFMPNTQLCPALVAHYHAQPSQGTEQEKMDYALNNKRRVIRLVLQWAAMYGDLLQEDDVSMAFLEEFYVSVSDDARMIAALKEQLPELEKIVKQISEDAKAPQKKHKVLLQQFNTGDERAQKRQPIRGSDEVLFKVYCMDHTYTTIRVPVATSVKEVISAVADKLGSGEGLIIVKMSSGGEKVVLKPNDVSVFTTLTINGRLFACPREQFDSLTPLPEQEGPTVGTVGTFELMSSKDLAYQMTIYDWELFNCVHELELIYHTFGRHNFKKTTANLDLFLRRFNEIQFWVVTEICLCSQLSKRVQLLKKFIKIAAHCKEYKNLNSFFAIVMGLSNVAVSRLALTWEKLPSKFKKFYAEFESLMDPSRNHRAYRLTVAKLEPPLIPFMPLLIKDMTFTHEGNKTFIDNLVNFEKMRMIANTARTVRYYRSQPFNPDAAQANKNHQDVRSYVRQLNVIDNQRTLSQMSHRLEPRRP
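Readout is BODIPY fluorescence (480 nm excitation, 540 nm emission), which falls as labeled GDP is exchanged off Rap1B. EPAC2 at 100 nM acted on 250 nM RAP1B-BODIPY-GDP with 50 uM GDP present.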
BRCA1 expr up: qHTS Assay to Identify Small Molecule Activators of BRCA1 Expression; MCF7-BRCA1-FFLuc reporter, luminescence, 48 h; response scale: scaled: vehicle 0%, 10 µM genistein 100%; Potency, µM (series often up to 46.1 µM), inactives show at the top dose activation, hits mostly activators; actives 1.1% (n = 380,000); AID 624202, 2012; also: nearly all actives have a fitted effect of over 80% in size
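MCF7-BRCA1-FFLuc cells, 2000/well in phenol-red-free MEM, attached 2 h then treated 48 h at 37 C. Luciferase luminescence read 15 min after reagent; normalized to genistein maximum activation (10microM) and DMSO, concentration-response fitted.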
EPAC1 antag: qHTS for Antagonist of cAMP-regulated guanine nucleotide exchange factor 3 (EPAC1): primary screen; EPAC1 GEF assay, Rap1b-BODIPY-GDP exchange fluorescence; Potency, µM (doses to about 115 µM), for inactives: at the top dose activity change, negative = inhibition, hits mostly inhibitors; actives 0.14% (n = 360,000); AID 720709, 2013;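 also: plate controls were vehicle for no effect and positive control for full effect; nearly all actives have a fitted effect of over 50% in size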
EPAC1 ag: qHTS for Agonist of cAMP-regulated guanine nucleotide exchange factor 3 (EPAC1): primary screen; EPAC1 agonist qHTS, biochemical assay; response scale: 100% = response to 6.5 mM cAMP; Potency, µM (top dose mostly 154 µM), for the others: at the highest dose activation, most hits filed as activators; Rap guanine nucleotide exchange factor 3 (Homo sapiens), O95398; actives 0.073% (n = 360,000); also: nearly all actives have a fitted effect of over 60% in size
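Nucleotide exchange by EPAC1 (100 nM) on Rap1B–BODIPY-GDP (250 nM) in the presence of 50 uM GDP is tracked fluorescently at 480/540 nm over 30 min. Signals are normalized to a 6.5 mM cAMP control.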
EPAC2 antagonist: qHTS for Antagonist of cAMP-regulated guanine nucleotide exchange factor 2 (EPAC2): primary screen | Rap guanine nucleotide exchange factor 4 (Homo sapiens), Q8WZA2 | EPAC2 GEF exchange of Rap1B-BODIPY-GDP, fluorescence | Potency, µM (top dose mostly 114 µM), inactives show at the top dose activity, negative = inhibition, actives largely listed as inhibitors | actives 0.18% (n = 360,000) | AID 720708, 2013; also: % is scaled to controls: 0 for no effect and ±100 for the full control effect; nearly all actives have a fitted effect of over 45% in size
USP1-UAF1 inh: Inhibitors of USP1/UAF1: Primary Screen | Ubiquitin carboxyl-terminal hydrolase 1 (Homo sapiens), O94782 | recombinant USP1/UAF1, Ub-Rhodamine cleavage fluorescence | Potency, µM (titrated, usually from 57.1 µM), inactives show at the highest dose activity change, negative = inhibition, usual class: inhibitors | actives 0.23% (n = 390,000) | AID 743255, 2014; also: % is scaled to controls: 0 for no effect and ±100 for the full control effect; nearly all actives have a fitted effect of over 60% in size
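Step one: compound is pinned into 1nM USP1/UAF1 in HEPES pH 7.8 buffer with TCEP. Step two: 15 min room-temperature incubation. Step three: Ub-Rho (150nM final) starts cleavage, tracked by fluorescence over six one-minute reads.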
An asterisk follows results filed as active; ? = inconclusive; · = no result shown. Calls follow the shape of the dose curve; as a rule, active = well fitted curve in the direction sought with a large enough effect; inconclusive = small, poorly fitted or top-dose-only effect, or another doubt; inactive = no such curve, though single readings can be large; an effect the other way counts as inactive or inconclusive. Potency is read from the fitted curve at half-maximal effect.

SMILES	EPAC2 ag	BRCA1 expr up	EPAC1 antag	EPAC1 ag	EPAC2 antagonist	USP1-UAF1 inh
CN(C)/C=C1\SC(=S)N(c2ccc(F)cc2)C1=O	-4%	62%	-10%	-21%	-4%	-11%
COc1cc2c(cc1OC)C(=O)C(c1ccc3c(c1)OCO3)CC2 (stereo not given)	-5%	6%	15%	1%	-12%	-8%
O=C(c1ccc(F)cc1)c1ccc(N2CCCCC2)cc1	29%	5µM*	-5%	11%	2%	-23%
N/C(=N\C(=S)Nc1ccccc1)c1ccccc1	6%	?	-7%	9%	3%	-23%
CCOC(=O)c1ccc(NC(=S)Nc2ccccc2)cc1	5%	72%	-9%	16%	0%	-19%
CC1(C)CC(NCCN2CCN(C3=CC(=C(C#N)C#N)CC(C)(C)C3)CC2)=CC(=C(C#N)C#N)C1	-1%	-40%	6%	-8%	5%	-12%
CCN(CC)c1cc(Cl)c2nonc2c1N	10%	1%	9%	-5%	-20%	-2%
Brc1ccc(/C=C/C=N/Nc2nc3ccccc3s2)cc1	6%	8.9µM*	7%	-1%	5%	-4%
COc1ccc(-c2nc(SC)n(S(=O)(=O)c3ccccc3)n2)cc1	0%	10µM*	-10%	5%	2%	-9%
CC(=O)N1CCN(C(=O)CNC(=O)c2cccs2)CC1	10%	2%	1%	8%	25%	-9%
CSc1ccc(CC(=O)N2CCC(n3nccc3NC(=O)C3CC3)CC2)cc1	7%	2.8µM*	1%	14%	-1%	-24%
Cc1ccc(N2C(=O)C3C(C2=O)C(C(=O)c2ccc(Cl)cc2)N2CCCC32)cc1 (stereo not given)	0%	-19%	-1%	-2%	8%	-9%
COc1cc(/C=C2\COC/C(=C\c3ccc(O)c(OC)c3)C2=O)ccc1O	7%	-85%	89µM*	3%	-13%	-22%
CC(C)(C)c1ccc(S(=O)(=O)N2CCN(C(=O)C3=COCCO3)CC2)cc1	-5%	-3%	-5%	-17%	7%	-16%
Cc1nc(-n2[nH]c3c(c2=O)CCCC3)[nH]c(=O)c1Cc1ccccc1	9%	-84%	17%	9%	0%	28µM*
Cc1csc(NC(=O)CSc2sc3c(O)cc(=O)[nH]c3c2C#N)n1	0%	-24%	50µM*	4%	-1%	?
Cc1cc2ncc(-c3cccc(Cl)c3)cn2n1	-5%	0%	6%	-2%	5%	-24%
O=C(Nc1ccc(NC(=O)C2CC2)cc1)c1cccs1	10%	10µM*	-12%	-15%	-1%	-9%
COc1ccc(S(=O)(=O)N2CCC[C@H]2C(=O)N2CCC[C@H]2C(=O)NCc2ccccc2)cc1C	1%	-8%	20%	-10%	47µM*	·
O=C(Nc1ccccc1C(=O)O)c1ccc(NC(=O)C2CC2)cc1	5%	14%	-1%	8%	-2%	-10%
Cc1ccc(NS(=O)(=O)c2cc(C(=O)N3CCN(C)CC3)ccc2C)cc1C	2%	-24%	32%	4%	-1%	-18%
C[n+]1ccc(/C=C/c2c[nH]c3ccc(F)cc23)cc1	?	-1%	-1%	25%	90%	28µM*
Cc1cc(C)nc(SCC(=O)N2CCc3ccccc32)n1	0%	5.6µM*	-3%	-11%	2%	-19%
Cc1ccc(N/C=C/c2onc(C)c2[N+](=O)[O-])cc1	-1%	6.3µM*	3%	-2%	2%	-10%
Cc1cccc(C(C)C)c1NC(=O)Cn1c(=O)oc2cc(S(=O)(=O)N3CCCC3)ccc21	·	·	·	·	·	7%
SMILES	EPAC2 ag	BRCA1 expr up	EPAC1 antag	EPAC1 ag	EPAC2 antagonist	USP1-UAF1 inh
O=C(Nc1ccccc1F)c1ccn[nH]1	9%	13%	-23%	10%	7%	-20%
CC1CCc2sc(C(=O)NCc3ccc(F)cc3)cc2C1 (stereo not given)	10%	41%	-10%	10%	-5%	-17%
Cc1ccsc1C(=O)N1CCc2ccccc2C1	6%	85%	-5%	5%	-2%	-9%
CCN(CC)CCNC(=O)c1ccc(NC(=O)C2CCN(c3ncnc4sc(C)c(C)c34)CC2)cc1	3%	-1%	2%	3%	3%	-4%
CCCCCCn1cnc2c(oc3nc4c(cc32)CCCC4)c1=O	-8%	3.5µM*	-9%	6%	-21%	6%
CCOC(=O)c1oc2nc3c(cc2c1N)COC(C)(C)C3	-3%	7.9µM*	11%	0%	7%	-12%
CC(=O)c1ccc(NC(=O)C2CCN(S(=O)(=O)c3cccs3)CC2)cc1	1%	8.9µM*	6%	-7%	2%	-21%
CC(C)Cn1c(N)c(C(=O)NCC2CCCO2)c2nc3ccccc3nc21 (stereo not given)	-2%	-55%	50µM*	7%	-25%	-20%
COc1ccc(OC)c(/C=C2/Sc3ccccc3C2=O)c1	23%	-35%	-9%	16%	41%	28µM*
O=C(CN1C(=O)CCC1=O)Nc1nc(-c2nc3ccccc3s2)cs1	1%	5µM*	-4%	5%	-10%	?
Cc1cc(-c2ccco2)c(C#N)c2nc3ccccc3n12	?	2.8µM*	6%	-5%	94%	-18%
COc1ccc(C2C(=O)N(C3CCCCCC3)CC(=O)N2Cc2ccc(C)cc2)cc1OC (stereo not given)	·	·	·	·	·	-10%
CC(C#N)Sc1nnc(Nc2ccccc2)s1 (stereo not given)	-3%	24%	-9%	-3%	5%	-20%
COc1ccc(C(=O)Nc2cccc(-c3ccc(N4CCOCC4)nn3)c2)cc1OC	-9%	84%	-3%	-3%	8%	-15%
Cc1ccc(/C=N/NC(=O)c2ccoc2C)s1	3%	?	8%	6%	-1%	-11%
O=C(CCc1ccccc1)n1nc(-c2ccco2)nc1SCc1ccccc1	5%	10µM*	?	1%	2%	-1%
O=C(O)c1ccc(N/N=C/c2ccc(-c3ccccc3Cl)o2)cc1	-5%	?	0%	4%	40µM*	-22%
COc1ccc(NC(=O)CNC(=O)c2ccco2)cc1	12%	?	7%	10%	-1%	9%
COc1ccc(C(=O)O/N=C(\N)c2ccc(OC)c(OC)c2)cc1	4%	13µM*	9%	7%	5%	-13%
O=C(Nc1ccc2c(c1)OCCO2)C(=O)c1c[nH]c2ccccc12	-2%	17%	11%	-13%	32%	-26%
